{"source": "PubChem BioAssay (Tox21)", "note": "Inconclusive results are not listed. Entries that show only a call come without a potency. The source made the active and inactive calls. Calls follow the shape of the dose curve; as a rule, active = well fitted inhibition curve with a large enough effect in the signal ratio in the repeat runs (not every such curve was filed as active); inconclusive = weak or mixed curves, or effect the other way; inactive = flat fitted curve, though single readings scatter; the % refers to the signal ratio.", "data": [{"experiment": "cAMP Responsive Elements (CRE) small molecule antagonists, cell-based qHTS assay (AID 1963591)", "conditions": "CRE-bla HEK293T, beta-lactamase FRET ratio; series mostly up to 92.4 µM", "excerpt": "U.S. Tox21 Program National Center for Advancing Translational Sciences [NCATS] Division of Preclinical Innovation [DPI] U.S. Environmental Protection Agency [EPA] National Institutes of Environmental Health Sciences [NIEHS] National Toxicology Program [NTP] U.S. Food and Drug Administration [FDA] Tox21 Assay Overview: CREB (cyclic-AMP Responsive Element Binding Protein) is a cellular transcription factor. It binds to certain DNA sequences called cAMP Responsive Elements (CRE) and regulates the transcription of the genes. […] This cell line can be used to find agonists/antagonists of the cyclic AMP signaling pathway. The activation of the report gene under culture conditions can be detected by fluorescence intensity. This cell line has been used to screen the Tox21 10K compound library to […].\nTox21 Assay Protocol Summary: CRE-bla Hek 293T cells were suspended in assay medium (DMEM containing 10% dialyzed FBS, 0.1 mM NEAA, 1 mM sodium pyruvate and 25 mM HEPES) and dispensed at 2,000 cells/4 uL /well into 1536-well black wall/clear bottom plates using a Multidrop Combi (ThermoFisher Scientific, Waltham, MA) dispenser. After the assay plates were incubated at 37 C/5% CO2 for 18 hrs, 23 nL of compounds dissolved in DMSO, positive controls or DMSO only was transferred to the assay plate by a pintool workstation (Kalypsys, San Diego, CA), followed by addition of 1 […] uL of 1.25uM NKH477 (0.25 uM as final concentration) in assay medium using a Flying Reagent Dispenser (Aurora Discovery, San Diego, CA). The plates were incubated at 37 C and 5% CO2 for 3 hrs. Then 1 uL of LiveBLAzer B/G FRET substrate (Invitrogen, Carlsbad, CA) was added to each well using Bioraptr Flying Reagent Dispenser (FRD, Aurora Discovery, San Diego, CA). The plates were incubated at room temperature for 2 h.", "values": [{"smiles": "CCNc1nc(NC(C)C)nc(OC)n1", "Potency": "inactive"}, {"smiles": "CCOC(=S)S", "Potency": "inactive"}, {"smiles": "Clc1cnc(Oc2ccc(Oc3ncc(Cl)cc3Cl)cc2)c(Cl)c1", "Potency": "inactive"}, {"smiles": "ClCc1ccccn1", "Potency": "inactive"}, {"smiles": "CCOP(=S)(OCC)SCCSCC", "Potency": "inactive"}, {"smiles": "CCCCCCCCCCCC[N+](C)(C)CCOc1ccccc1", "Potency": "inactive"}, {"smiles": "C=CCSSCC=C", "Potency": "inactive"}, {"smiles": "COP(=O)(O)OC", "Potency": "inactive"}, {"smiles": "CC(c1ccc(O)cc1)c1ccc(O)cc1", "Potency": "inactive"}, {"smiles": "Nc1cccnc1", "Potency": "inactive"}, {"smiles": "Cc1cc(O)ccc1Cl", "Potency": "inactive"}, {"smiles": "OCCSSCCO", "Potency": "inactive"}, {"smiles": "CCCCC(CC)COC(=O)Cl", "note": "(stereo not given)", "Potency": "inactive"}, {"smiles": "C=C(C#N)CCC#N", "Potency": "inactive"}, {"smiles": "CCCCCCCCn1cc[n+](C)c1", "Potency": "inactive"}, {"smiles": "N#CCC#N", "Potency": "inactive"}, {"smiles": "CCOC(=O)CC(SP(=S)(OC)OC)C(=O)OCC", "note": "(stereo not given)", "Potency": "inactive"}, {"smiles": "Nc1ccc(N)cc1", "Potency": "inactive"}, {"smiles": "ClC1C(Cl)C(Cl)C(Cl)C(Cl)C1Cl", "note": "(stereo not given)", "Potency": "inactive"}, {"smiles": "CNC(=O)Oc1cccc2ccccc12", "Potency": "inactive"}, {"smiles": "O=S(=O)(c1ccc(Cl)cc1)c1cc(Cl)c(Cl)cc1Cl", "Potency": "inactive"}, {"smiles": "N#Cc1cc([N+](=O)[O-])ccc1N", "Potency": "inactive"}, {"smiles": "COCC(=O)N(c1c(C)cccc1C)N1CCOC1=O", "Potency": "inactive"}, {"smiles": "CCOC(=O)C1(c2ccccc2)CCN(CCC(C#N)(c2ccccc2)c2ccccc2)CC1", "Potency": "inactive"}, {"smiles": "Nc1c(Cl)cc([N+](=O)[O-])cc1Cl", "Potency": "inactive"}, {"smiles": "O=C(CCl)c1ccccc1", "Potency": "inactive"}, {"smiles": "Cc1cc(C)cc(C)c1", "Potency": "inactive"}, {"smiles": "NCCc1ccc(O)cc1", "Potency": "inactive"}, {"smiles": "CCCCOC(=O)CCC(=O)OCCCC", "Potency": "inactive"}, {"smiles": "O=[N+]([O-])c1cc([As](=O)(O)O)ccc1O", "Potency": "inactive"}, {"smiles": "Sc1ccccc1Cl", "Potency": "inactive"}, {"smiles": "Cc1cnc(C2=NC(C)(C(C)C)C(=O)N2)c(C(=O)O)c1", "note": "(stereo not given)", "Potency": "inactive"}, {"smiles": "COc1ccc2c3c1O[C@H]1[C@H](O)CC[C@H]4[C@@H](C2)N(C)CC[C@@]341", "Potency": "inactive"}, {"smiles": "Cc1cccc(C)c1NC(=O)CN1CCCC1=O", "Potency": "inactive"}, {"smiles": "CNC(=O)O/N=C(\\SC)C(=O)N(C)C", "Potency": "inactive"}, {"smiles": "CN=C=O", "Potency": "inactive"}, {"smiles": "N#CC(c1ccccc1)c1ccccc1", "Potency": "inactive"}, {"smiles": "CCN(C)N=O", "Potency": "inactive"}, {"smiles": "CC(C)(C)C(=O)Cl", "Potency": "inactive"}, {"smiles": "CCCCOC(=O)c1ccccc1C(=O)OCc1ccccc1", "Potency": "inactive"}]}]}
